± gives the standard deviation of the averaged measurements. The full ranking holds about 4,100 sequences; the median of “relative kcat/Km (krel) vs genomic leader AAAGAU” is about 1.7, and the highest 2% start at about 6.5. For the sample, the highest values were picked, then their nearest neighbours and some sequences at random.
Biological target: T1, E. coli RNase P holoenzyme (M1 P RNA + rnpA protein) (UniProt P0A7Y8)
T1 sequence: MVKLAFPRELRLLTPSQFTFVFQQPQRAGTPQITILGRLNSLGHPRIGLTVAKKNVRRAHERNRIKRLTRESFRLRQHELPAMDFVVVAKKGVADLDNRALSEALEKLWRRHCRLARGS
Assay: relative kcat/Km (krel) vs genomic leader AAAGAU (relative (reference leader = 1)); higher = faster RNase P cleavage
Method in brief: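 Relative kcat/Km (krel) values came from internal competition kinetics on sequencing read ratios, normalised to the genomic leader and averaged over two technical replicates. A precursor tRNA-Met pool with randomized leader positions −6 to −1 was cleaved by E. coli RNase P holoenzyme (P RNA plus C5 protein) under multiple-turnover conditions at 37 °C. The buffer held 50 mM Tris-HCl pH 8, 100 mM NaCl and 17.5 mM MgCl2, and unreacted precursor was gel-purified at ~5–30% conversion, made into cDNA libraries and Illumina-sequenced.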

[1] = fraction of substrate reacted: ~9-10% (9.79% repeat 1, 9.1% repeat 2)
[2] = fraction of substrate reacted: ~13-16% (15.68% repeat 1, 13.17% repeat 2)
[3] = fraction of substrate reacted: ~26-29% (28.66% repeat 1, 26.4% repeat 2)

AACTGA
relative kcat/Km [1]: 2.11 ± 1.8
relative kcat/Km [2]: 1.88 ± 0.34
relative kcat/Km [3]: 3.9 ± 0.84

TCCTAC
relative kcat/Km [1]: 4.6 ± 1.6
relative kcat/Km [2]: 5.74 ± 0.95
relative kcat/Km [3]: 9.69 ± 4.1

GTCCGA
relative kcat/Km [1]: 3.87 ± 0.72
relative kcat/Km [2]: 5.56 ± 1
relative kcat/Km [3]: 8.22 ± 3.4

CCCTCC
relative kcat/Km [1]: 3.55 ± 1.1
relative kcat/Km [2]: 3.38 ± 0.94
relative kcat/Km [3]: 4.21 ± 1.1

AGCTTT
relative kcat/Km [1]: 2.79 ± 1.2
relative kcat/Km [2]: 2.71 ± 0.49
relative kcat/Km [3]: 4.09 ± 1.6

GTCCAG
relative kcat/Km [1]: 2.58 ± 1
relative kcat/Km [2]: 2.9 ± 0.5
relative kcat/Km [3]: 5.48 ± 2

GATCAT
relative kcat/Km [1]: 2.26 ± 0.96
relative kcat/Km [2]: 3.62 ± 0.21
relative kcat/Km [3]: 5.17 ± 1.7

ATCTAT
relative kcat/Km [1]: 3.93 ± 1.4
relative kcat/Km [2]: 5.38 ± 1
relative kcat/Km [3]: 7.98 ± 3.7

AACAAA
relative kcat/Km [1]: 3.32 ± 2.3
relative kcat/Km [2]: 3.9 ± 0.11
relative kcat/Km [3]: 5.24 ± 1.1

TTCTCG
relative kcat/Km [1]: 2.16 ± 1.3
relative kcat/Km [2]: 2.86 ± 0.45
relative kcat/Km [3]: 4.91 ± 1.5

TACCAG
relative kcat/Km [1]: 2.73 ± 1.4
relative kcat/Km [2]: 2.64 ± 1.1
relative kcat/Km [3]: 4.81 ± 1.2

GGCGAA
relative kcat/Km [1]: 2.38 ± 1.1
relative kcat/Km [2]: 2.86 ± 0.39
relative kcat/Km [3]: 3.85 ± 1.4

CTCAGA
relative kcat/Km [1]: 4.71 ± 1.4
relative kcat/Km [2]: 5.99 ± 1
relative kcat/Km [3]: 8.03 ± 2.7

TCCCTA
relative kcat/Km [1]: 3.22 ± 1.7
relative kcat/Km [2]: 3.63 ± 0.34
relative kcat/Km [3]: 4.34 ± 1.6

TCTGTT
relative kcat/Km [1]: 1.56 ± 0.75
relative kcat/Km [2]: 1.38 ± 1.1
relative kcat/Km [3]: 1.89 ± 1.2

CACTGA
relative kcat/Km [1]: 2.94 ± 1.2
relative kcat/Km [2]: 3.71 ± 0.65
relative kcat/Km [3]: 5.8 ± 1.7

TACCAA
relative kcat/Km [1]: 3.31 ± 1.5
relative kcat/Km [2]: 4.01 ± 0.25
relative kcat/Km [3]: 6.07 ± 1.9

CTCTGG
relative kcat/Km [1]: 0.652 ± 0.17
relative kcat/Km [3]: 1.31 ± 0.49

TATACC
relative kcat/Km [1]: 1.83 ± 0.44
relative kcat/Km [2]: 2.35 ± 0.29
relative kcat/Km [3]: 2.84 ± 1.4

TCCGAT
relative kcat/Km [1]: 2.34 ± 0.53
relative kcat/Km [2]: 2.91 ± 1.4
relative kcat/Km [3]: 4.01 ± 1.3

AAATAT
relative kcat/Km [1]: 1.72 ± 0.35
relative kcat/Km [2]: 3.11 ± 0.79
relative kcat/Km [3]: 4.74 ± 2.4

CCTTTC
relative kcat/Km [1]: 2.13 ± 0.9
relative kcat/Km [2]: 2.39 ± 0.27
relative kcat/Km [3]: 3.08 ± 0.83

TCCGAG
relative kcat/Km [1]: 2.34 ± 0.033
relative kcat/Km [2]: 2.52 ± 1.4
relative kcat/Km [3]: 5.01 ± 2.2

CGCGGA
relative kcat/Km [1]: 1.5 ± 1.2
relative kcat/Km [2]: 1.39 ± 0.29
relative kcat/Km [3]: 1.41 ± 0.58

GTGTCG
relative kcat/Km [3]: 0.804 ± 0.49

GTCGCC
relative kcat/Km [1]: 4.34 ± 1.4
relative kcat/Km [2]: 5.5 ± 0.42
relative kcat/Km [3]: 7.93 ± 3.1

CTCTAA
relative kcat/Km [1]: 4.48 ± 1.2
relative kcat/Km [2]: 6.21 ± 1.1
relative kcat/Km [3]: 8.82 ± 3.7

TGCAGA
relative kcat/Km [1]: 1.65 ± 0.82
relative kcat/Km [2]: 2.24 ± 0.094
relative kcat/Km [3]: 2.7 ± 0.68

GATTAC
relative kcat/Km [1]: 2.65 ± 0.6
relative kcat/Km [2]: 4.2 ± 0.47
relative kcat/Km [3]: 6.1 ± 2.1

TGCAAT
relative kcat/Km [1]: 0.917 ± 0.7
relative kcat/Km [2]: 1.18 ± 0.72
relative kcat/Km [3]: 1.9 ± 0.94

TACCGC
relative kcat/Km [1]: 3.15 ± 1.3
relative kcat/Km [2]: 4.16 ± 0.76
relative kcat/Km [3]: 6.03 ± 2.5

TCCCGT
relative kcat/Km [3]: 1.86 ± 0.041

TTTAGA
relative kcat/Km [1]: 2.52 ± 0.65
relative kcat/Km [2]: 3.74 ± 0.44
relative kcat/Km [3]: 5.73 ± 2.2

GACTCG
relative kcat/Km [1]: 1.8 ± 1.4
relative kcat/Km [2]: 1.87 ± 0.13
relative kcat/Km [3]: 3.21 ± 0.58

AAGGGA
relative kcat/Km [3]: 1.11 ± 0.65

GCATGA
relative kcat/Km [1]: 1.91 ± 0.28
relative kcat/Km [2]: 1.07 ± 0.63
relative kcat/Km [3]: 2.21 ± 0.69

GATCAC
relative kcat/Km [1]: 2.93 ± 0.77
relative kcat/Km [2]: 4.27 ± 1.3
relative kcat/Km [3]: 5.26 ± 2.1

CACTGT
relative kcat/Km [1]: 1.07 ± 0.037
relative kcat/Km [2]: 0.947 ± 0.35
relative kcat/Km [3]: 1.51 ± 1.1

TTCCAG
relative kcat/Km [1]: 2.51 ± 1.5
relative kcat/Km [2]: 3.27 ± 0.64
relative kcat/Km [3]: 5.49 ± 1.9

TACAGC
relative kcat/Km [1]: 3.82 ± 2
relative kcat/Km [2]: 4.94 ± 0.45
relative kcat/Km [3]: 6.84 ± 2.6

AGAGAT
relative kcat/Km [1]: 0.682 ± 0.45
relative kcat/Km [2]: 1.15 ± 0.6
relative kcat/Km [3]: 1.75 ± 0.4

TGGTCT
relative kcat/Km [3]: 0.817 ± 0.39

ACCCGT
relative kcat/Km [1]: 1.55 ± 1.5
relative kcat/Km [2]: 1.9 ± 1.9
relative kcat/Km [3]: 1.96 ± 1.4

CTCATG
relative kcat/Km [2]: 1.28 ± 0.22
relative kcat/Km [3]: 3.1 ± 0.052

TTCTCC
relative kcat/Km [1]: 5.23 ± 2.1
relative kcat/Km [2]: 6.12 ± 0.67
relative kcat/Km [3]: 8.25 ± 3

GGATTA
relative kcat/Km [1]: 1.24 ± 0.14
relative kcat/Km [2]: 0.993 ± 0.47
relative kcat/Km [3]: 1.52 ± 0.41

CGCCAA
relative kcat/Km [1]: 2.95 ± 0.91
relative kcat/Km [2]: 3.15 ± 0.75
relative kcat/Km [3]: 5.09 ± 1.8

CAATAT
relative kcat/Km [1]: 3.27 ± 0.33
relative kcat/Km [2]: 4.46 ± 0.96
relative kcat/Km [3]: 6.37 ± 3

AGTCGG
relative kcat/Km [2]: 0.482 ± 0.36
relative kcat/Km [3]: 1.03 ± 0.14

CAAACG
relative kcat/Km [2]: 0.172 ± 0.13
relative kcat/Km [3]: 0.797 ± 0.69

CAACAG
relative kcat/Km [3]: 1 ± 0.52

ATGAGA
relative kcat/Km [1]: 0.619 ± 0.34
relative kcat/Km [2]: 0.964 ± 0.71
relative kcat/Km [3]: 2.28 ± 0.37

ATCTAC
relative kcat/Km [1]: 4.97 ± 1.4
relative kcat/Km [2]: 6.58 ± 2
relative kcat/Km [3]: 9.08 ± 4.5

ACATCG
relative kcat/Km [1]: 1.31 ± 1.1
relative kcat/Km [3]: 1.61 ± 0.095

— the supplement of paper PMC9433436
